# FMDV antiviral – antivirals against foot and mouth disease virus; AID 1159524; 410,000 compounds, 1.2% hits; Potency, µM (series often up to 57.9 µM), hits mostly inhibitors; FMDV antiviral cell-based qHTS; calls by dose curve; tested in HEK293T cells; also: read-out not given here; nearly all actives have a fitted effect of over 45% in size
# Sm TGR inh – S. mansoni TGR enzyme inhibition | purified TGR, DTNB reduction, TNB absorbance 405 nm | Potency, µM (series often up to 114 µM), actives largely listed as inhibitors | Q962Y6 | AID 485364 | 360,000 compounds, 3% hits; active = well fitted inhibition curve with a large enough effect; inconclusive = small, poorly fitted or top-dose-only effect; inactive = no such curve, though single readings can be large or run the other way; also: nearly all actives have a fitted effect of over 60% in size
#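 Kinetic colorimetric format: TGR-catalysed, NADPH-driven DTNB reduction monitored via TNB absorbance. Enzyme dispensed at 20 nM; compound exposure 15 min at room temperature before reaction start.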
# Shiga toxin inh – Shiga toxin inhibition; Vero cells, Shiga toxin protein synthesis inhibition reporter; inhibition, % at 38.7 µM; 290,000 compounds, 9.2% hits; AID 2315; in the data active = inhibition mostly above about 28%, no sharp cut-off; inactive = mostly below about 43%
# CHX counter – affects cycloheximide protein synthesis inhibition readout, counter-screen. max response, %. 300,000 compounds, 12% hits. cell reporter, cycloheximide protein synthesis inhibition counterscreen; in the data active = max response mostly above about 13%, no sharp cut-off; inactive = mostly below about 14%; also: read at 38.3 µM for the half of the compounds with a filed dose
# A number is an active result; – = inactive; ? = inconclusive; · = not tested or not shown; + = active, no number. An excerpt weighted towards active compounds, which were near 12% of everything screened.
SMILES,FMDV antiviral,Sm TGR inh,Shiga toxin inh,CHX counter
Cc1oc(-c2ccc(-c3ccccc3)cc2)nc1CN(C)C1CCOC1 (stereo not given),–,–,75.0,60.1
Cc1cc(C)cc(C(=O)Nc2c(C(=O)Nc3ccccc3F)oc3ccccc23)c1,?,–,·,·
N#CC1=C(N)C(C#N)(C#N)[C@H](c2ccoc2)[C@H]2CN(Cc3ccccc3)CC=C12,?,?,–,–
O=C(Nc1ccc(-c2nc3cc(Cl)ccc3c(=O)o2)cc1)c1ccco1,–,–,–,–
Cc1ccc(N(CC(=O)N2CCN(c3ccc(Cl)cc3)CC2)S(=O)(=O)c2c(C)noc2C)cc1,–,–,·,·
CCCCCC/C=C/c1ccc(C2C3C=CCC(C)C3C(=O)N2Cc2ccccc2)c(F)c1 (stereo not given),·,·,–,–
COc1ccc(C)c2sc(NC(=O)C3=COCCO3)nc12,·,–,27.2,12.4
COc1ccc(CNC(=O)c2ccc(C(C)C)cc2)cc1,–,–,157,46
CC(c1ccco1)N(C(=O)c1ccc(C#N)cc1)c1ccccn1 (stereo not given),–,–,–,–
Cc1nnc(NC(=O)CSc2nccn2-c2ccc(F)cc2)s1,–,–,59,44
COc1ccc2nc(NC(C)=O)sc2c1,–,–,82.5,41.6
O=C1NC(=O)N(c2ccccc2)C(=O)/C1=C/c1ccc(Sc2ccccc2)o1,?,25µM,–,–
COc1ccc(OCc2cc(C(=O)N3CCN(CC4CC4)CC3)no2)c(Cl)c1,–,–,55,52
CCOC(=O)c1cc(S(=O)(=O)N2CCN(c3ccc(F)cc3)CC2)[nH]n1,–,–,·,·
C#CCNC(=O)C1=C[C@H](c2ccc(C(F)(F)F)cc2)C[C@H](OCc2ccc(CO)cc2)O1,–,39.8µM,–,–
COc1ccc(Cn2c(CO)cnc2SCC(=O)Nc2ccc3c(c2)OCCO3)cc1,–,–,·,·
CCOc1ccccc1NC(=O)c1cccc(NC(=O)C2CCCC2)c1,–,–,–,–
CCCC(O)(CCN1CCOCC1)c1ccc(Br)cc1 (stereo not given),–,?,–,–
Cc1ccc(-c2c(C)c(-c3ccc(F)cc3)nc(N)c2C#N)o1,–,28µM,–,–
Cc1cccc(OCC(=O)Nc2cccc(C(=O)OCc3cc(=O)n4c(C)csc4n3)c2)c1,–,–,·,·
CCS(=O)(=O)N1N=C(c2ccc(C)cc2)CC1c1cc2ccc(OC)cc2nc1Cl (stereo not given),–,–,·,·
Cc1cc(C)cc(OCCOc2cccc(C=C3C(=O)NC(=O)NC3=O)c2)c1,–,32µM,55,18
COc1ccc(C(=O)N/N=C/c2ccc(SC)cc2)cc1,–,–,–,19
Cc1ccc2c(c1)sc[n+]2Cc1ccccc1,–,5.6µM,82,42
O=C(CC1N=C2c3ccccc3N=C(SCc3cccc(Cl)c3)N2C1=O)NCCc1ccccc1 (stereo not given),–,–,·,·
SMILES,FMDV antiviral,Sm TGR inh,Shiga toxin inh,CHX counter
O=C(Nc1ccc(N2CCOCC2)c(Cl)c1)c1cc(F)c(F)cc1Cl,–,–,–,18.9
CC(C)NC(=S)N/N=C/c1ccc2c(c1)OCCO2,–,–,53,49
O=C(Nc1cccc(C(=O)Nc2ccc(Cl)cn2)c1)c1ccccc1,–,–,–,–
CCOC(=O)N1CCC(NC(=O)c2cnn(-c3ccc(OC)cc3)c2C2CCN(C(=O)OC(C)(C)C)CC2)CC1,–,–,·,·
COc1ccc(/C=C2\CCC(C3CCCC3)C2=O)c(OC)c1OC (stereo not given),–,–,–,–
COc1ccccc1N(C)S(=O)(=O)c1ccc(C(=O)Nc2ncc(C)s2)cc1,?,–,·,·
CCOc1cc(CNCCSc2nnnn2-c2ccccc2)ccc1OC,?,–,·,·
COc1ccc(C2C(C(=O)/C=C/c3ccco3)=C(O)C(=O)N2CCN2CCOCC2)cc1 (stereo not given),–,14µM,–,–
Cc1occc1-c1nnc(SCC(=O)N2CCc3ccccc32)o1,–,25.1µM,–,–
O=C(Cc1ccccc1)N/N=C/c1ccc(OC(=O)/C=C\c2ccco2)cc1,–,35.5µM,49.0,28.5
CCN(/N=C/c1ccc(Cl)cc1)c1cc(=O)n(C)c(=O)[nH]1,–,–,+,34
CCOC(=O)CNC=C(C(=O)OCC)C(=O)OCC,–,–,–,–
Cc1ccc(N=c2ssnc2Cl)cc1,–,?,–,26
CC(C)Cn1c(CCNC(=O)c2ccco2)nc2ccccc21,–,–,–,31
CCOC(=O)C1CCN(c2ncnc3c2nc2n3CCCCC2)CC1,–,–,·,·
Cc1ccc(C(=O)COc2nc(C)nc3ccccc23)cc1,–,–,80,24
OC[C@H]1OC(O)(CN2CCOCC2)[C@H](O)[C@@H]1O (stereo not given in full),·,·,–,–
CN(C)S(=O)(=O)N1CCC(n2cnc3cccnc32)CC1,–,–,·,·
Cc1cc(NC(=O)CCCS(=O)(=O)c2nc(-c3cccs3)cc(C(F)(F)F)n2)no1,?,13µM,–,–
Cc1cccc(NC(=O)c2cc(-c3ccco3)nc3ccccc23)n1,–,20µM,95,16
Cc1ccccc1Cn1nnc(-c2cccc(C(=O)O)c2)n1,–,–,123.8,56.1
CCOc1ccc(-c2nnc(SCC(=O)Nc3ccc(C)cc3Cl)o2)cc1,–,18µM,·,·
CCOc1ccc(CNc2nc3ccccc3n2C)cc1,–,–,·,38.8
Cc1cc(C)c2c(N)c(-c3nc4ccccc4[nH]3)sc2n1,–,–,81,45
Cc1nc2ccn(Cc3ccco3)c(=O)c2cc1C(=O)Nc1ccc(F)cc1,–,?,·,·
SMILES,FMDV antiviral,Sm TGR inh,Shiga toxin inh,CHX counter
CCCCn1c(/C=N/Nc2nc3ccccc3[nH]2)nc2ccccc21,–,–,–,–
CSc1ccc(-c2nnn(Cc3ccc(C)cc3)n2)cc1,–,–,–,21.0
Cc1ccccc1-c1nc(CS(=O)(=O)CC(=O)NCCCN2CCOCC2)c(C)o1,–,?,–,–
COC(=O)c1cccc(NC(=O)Nc2ccccc2OC)c1,–,–,43.4,23.1
Cc1cccc(-n2c(O)c(C)c(=O)[nH]c2=S)c1,–,39.8µM,–,–
O=C(CCl)Nc1cccc(Oc2cnccn2)c1,?,11µM,–,–
Cc1ccc2c(c1)c1c3n2CCN(C(=O)c2ccc(C(F)(F)F)cc2)C3CCC1 (stereo not given),–,–,·,·
CCc1ccc2oc(C(=O)Nc3nonc3C)c(C)c2c1,–,–,106,36
O=C(NC(=S)Nc1ccc(S(=O)(=O)Nc2nccs2)cc1)c1ccc(F)cc1,–,28µM,–,–
CCOC(=O)/C(C#N)=C/c1ccc(-c2ccsc2C(=O)OC)o1,–,–,–,–
COc1ccccc1NC(=O)CN1CCN(CC(=O)Nc2cc(C)ccc2OC)CC1,?,–,–,–
Cc1nc2c(c(=O)[nH]1)CSCC2,–,·,–,–
COc1cnc(-c2ccccn2)nc1N(C)c1ccccc1,–,–,66,48
CCC(=O)Nc1nnc(S(=O)(=O)N(C)Cc2ccco2)s1,–,35µM,–,–
CCOC(=O)c1ccc(N2C(=O)CC(N3CCN(C(=O)c4ccco4)CC3)C2=O)cc1 (stereo not given),–,–,–,–
Cc1ccccc1Cn1ccc(NC(=O)c2cc3ncc(Br)cn3n2)n1,–,–,–,–
CCn1c(=O)c2cc(C(=O)NCCCN3CCN(c4ccc(F)cc4)CC3)sc2c2ccccc21,?,–,·,·

# Screens deposited in PubChem by National Center for Advancing Translational Sciences (NCATS).
